The full data set covers some 7,900 targets. This sample favours those with a hit. About 0.6% of all pairs of compound and target were hits. A number with no mark means an inactive call.
These targets were tested with NC(=O)c1cnc(N[C@@H]2CCCC[C@@H]2N)nc1Nc1cccc(-n2nccn2)c1 (assay: log2 fold change, soluble protein after heating vs DMSO (PISA); higher = thermal stabilisation; K562 cells, 10 uM, 30 min; active = over 0.2 and 3.5 SD of the protein, either way, in both replicates (recomputed)).
Outline: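 Soluble protein was defined as the supernatant after 21,000xg for 90 min. It came from K562 cells at 2×10^6 cells/mL given 10 μM compound for 30 min, heated in aliquots for 3 min across 48°C-58°C, pooled, and extracted in PBS with 0.5% NP-40 at 4°C, and was quantified by TMTpro 16plex LC-MS/MS with equalised channel sums. Thermal stability against control samples, from duplicates, is reported as log2 fold change.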
Chain of UniProt P49189 (P49189 whole entry, looked up): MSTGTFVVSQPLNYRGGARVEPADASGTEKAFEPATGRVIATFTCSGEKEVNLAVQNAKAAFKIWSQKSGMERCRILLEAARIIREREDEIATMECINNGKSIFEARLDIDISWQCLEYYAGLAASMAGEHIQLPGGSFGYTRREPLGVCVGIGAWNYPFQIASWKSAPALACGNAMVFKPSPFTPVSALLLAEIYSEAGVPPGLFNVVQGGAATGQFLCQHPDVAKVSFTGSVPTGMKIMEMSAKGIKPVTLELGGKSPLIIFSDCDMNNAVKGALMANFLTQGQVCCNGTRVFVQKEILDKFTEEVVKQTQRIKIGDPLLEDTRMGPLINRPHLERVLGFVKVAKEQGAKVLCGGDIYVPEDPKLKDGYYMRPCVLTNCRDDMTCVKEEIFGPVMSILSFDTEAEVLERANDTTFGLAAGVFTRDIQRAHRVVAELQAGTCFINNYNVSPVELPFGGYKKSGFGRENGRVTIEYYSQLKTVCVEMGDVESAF
Chain of UniProt P31751 (P31751 whole entry, looked up): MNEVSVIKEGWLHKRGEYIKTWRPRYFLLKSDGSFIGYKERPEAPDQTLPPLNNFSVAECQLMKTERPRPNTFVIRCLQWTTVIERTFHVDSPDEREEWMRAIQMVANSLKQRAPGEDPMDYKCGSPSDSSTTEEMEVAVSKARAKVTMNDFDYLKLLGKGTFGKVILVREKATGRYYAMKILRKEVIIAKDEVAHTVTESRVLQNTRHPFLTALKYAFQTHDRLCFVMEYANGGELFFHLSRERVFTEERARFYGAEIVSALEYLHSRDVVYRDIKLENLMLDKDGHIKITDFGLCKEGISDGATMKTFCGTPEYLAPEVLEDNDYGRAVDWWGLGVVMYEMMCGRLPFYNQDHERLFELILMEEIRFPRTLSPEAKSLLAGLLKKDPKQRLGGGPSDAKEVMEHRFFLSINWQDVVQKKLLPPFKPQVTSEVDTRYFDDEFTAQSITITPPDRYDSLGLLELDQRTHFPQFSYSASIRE
Chain of UniProt Q9UBL3 (Q9UBL3 whole entry, looked up): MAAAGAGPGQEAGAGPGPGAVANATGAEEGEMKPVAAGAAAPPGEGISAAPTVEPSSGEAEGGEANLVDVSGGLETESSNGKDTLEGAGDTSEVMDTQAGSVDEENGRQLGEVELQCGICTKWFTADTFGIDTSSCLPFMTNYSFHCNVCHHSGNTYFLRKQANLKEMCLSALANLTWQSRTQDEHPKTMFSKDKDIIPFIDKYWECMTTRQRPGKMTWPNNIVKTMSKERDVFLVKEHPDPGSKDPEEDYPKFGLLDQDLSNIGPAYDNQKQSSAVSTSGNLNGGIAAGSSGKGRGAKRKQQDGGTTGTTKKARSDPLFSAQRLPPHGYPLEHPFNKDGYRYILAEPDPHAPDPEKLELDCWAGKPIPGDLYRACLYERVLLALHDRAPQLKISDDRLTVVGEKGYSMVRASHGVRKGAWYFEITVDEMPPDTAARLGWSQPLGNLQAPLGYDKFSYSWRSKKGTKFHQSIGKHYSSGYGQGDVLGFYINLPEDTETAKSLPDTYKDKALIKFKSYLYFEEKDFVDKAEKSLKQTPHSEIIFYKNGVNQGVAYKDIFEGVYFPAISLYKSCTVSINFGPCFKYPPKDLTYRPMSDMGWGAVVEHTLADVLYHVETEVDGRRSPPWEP
Chain of UniProt P54886 (P54886 whole entry, looked up): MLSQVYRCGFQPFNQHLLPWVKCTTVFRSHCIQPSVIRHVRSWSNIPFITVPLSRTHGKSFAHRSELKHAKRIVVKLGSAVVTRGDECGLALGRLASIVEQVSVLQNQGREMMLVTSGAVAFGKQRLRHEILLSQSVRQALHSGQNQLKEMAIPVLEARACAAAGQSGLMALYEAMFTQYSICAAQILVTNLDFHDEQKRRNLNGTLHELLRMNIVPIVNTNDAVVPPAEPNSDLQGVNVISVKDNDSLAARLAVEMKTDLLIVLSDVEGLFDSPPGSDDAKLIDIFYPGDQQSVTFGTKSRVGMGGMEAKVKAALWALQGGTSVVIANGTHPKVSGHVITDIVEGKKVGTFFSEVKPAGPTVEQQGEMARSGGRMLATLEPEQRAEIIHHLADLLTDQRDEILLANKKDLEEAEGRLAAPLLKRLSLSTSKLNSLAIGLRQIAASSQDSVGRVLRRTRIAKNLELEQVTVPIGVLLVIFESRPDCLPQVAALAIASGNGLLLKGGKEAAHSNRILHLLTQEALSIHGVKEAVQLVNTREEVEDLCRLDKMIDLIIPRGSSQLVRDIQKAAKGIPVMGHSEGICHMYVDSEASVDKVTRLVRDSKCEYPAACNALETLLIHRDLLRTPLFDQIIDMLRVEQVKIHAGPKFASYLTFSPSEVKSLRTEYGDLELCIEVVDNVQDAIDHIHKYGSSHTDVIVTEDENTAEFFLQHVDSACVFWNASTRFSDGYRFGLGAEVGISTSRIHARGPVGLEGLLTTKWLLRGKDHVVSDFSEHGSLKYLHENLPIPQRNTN
Chain of UniProt O95870 (O95870 whole entry, looked up): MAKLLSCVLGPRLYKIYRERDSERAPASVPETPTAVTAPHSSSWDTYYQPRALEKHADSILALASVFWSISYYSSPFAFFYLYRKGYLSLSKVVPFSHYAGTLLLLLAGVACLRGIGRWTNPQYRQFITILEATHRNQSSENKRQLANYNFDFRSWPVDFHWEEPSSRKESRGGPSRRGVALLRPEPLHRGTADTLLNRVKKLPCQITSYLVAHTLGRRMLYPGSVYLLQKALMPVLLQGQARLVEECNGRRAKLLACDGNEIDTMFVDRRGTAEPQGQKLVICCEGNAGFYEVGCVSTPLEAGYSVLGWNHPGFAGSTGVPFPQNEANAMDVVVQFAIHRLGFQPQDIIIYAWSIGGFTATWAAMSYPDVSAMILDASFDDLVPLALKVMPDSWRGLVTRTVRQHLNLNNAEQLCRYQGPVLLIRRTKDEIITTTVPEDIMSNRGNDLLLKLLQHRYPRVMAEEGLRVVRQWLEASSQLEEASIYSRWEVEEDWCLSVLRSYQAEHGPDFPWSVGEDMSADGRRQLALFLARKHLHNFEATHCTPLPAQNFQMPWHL
Chain of UniProt Q9Y3D8 (Q9Y3D8 whole entry, looked up): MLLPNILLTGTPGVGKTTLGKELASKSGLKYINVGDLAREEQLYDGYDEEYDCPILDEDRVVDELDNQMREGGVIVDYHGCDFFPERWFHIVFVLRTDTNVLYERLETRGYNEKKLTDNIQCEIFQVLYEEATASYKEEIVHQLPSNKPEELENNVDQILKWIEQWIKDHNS
Chain of UniProt Q9UKV5 (Q9UKV5 whole entry, looked up): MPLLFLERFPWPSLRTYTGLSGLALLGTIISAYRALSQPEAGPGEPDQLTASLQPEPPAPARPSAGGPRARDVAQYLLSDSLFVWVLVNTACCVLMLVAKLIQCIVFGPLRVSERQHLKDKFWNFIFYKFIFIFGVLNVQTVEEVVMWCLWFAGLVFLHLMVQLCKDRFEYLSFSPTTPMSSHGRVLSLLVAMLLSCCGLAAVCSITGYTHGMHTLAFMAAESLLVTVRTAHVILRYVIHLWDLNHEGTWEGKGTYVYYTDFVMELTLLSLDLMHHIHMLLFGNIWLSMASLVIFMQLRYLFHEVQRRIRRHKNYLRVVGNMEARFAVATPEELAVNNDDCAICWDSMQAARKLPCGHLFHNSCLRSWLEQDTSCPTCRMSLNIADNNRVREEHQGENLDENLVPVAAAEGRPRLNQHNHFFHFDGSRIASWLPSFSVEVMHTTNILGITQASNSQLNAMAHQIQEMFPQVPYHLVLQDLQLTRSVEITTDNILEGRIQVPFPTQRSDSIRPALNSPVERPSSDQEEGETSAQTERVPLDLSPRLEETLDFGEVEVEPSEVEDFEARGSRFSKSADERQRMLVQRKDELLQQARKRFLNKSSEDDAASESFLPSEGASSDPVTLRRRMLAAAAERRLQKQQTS
Chain of UniProt Q9Y6E2 (Q9Y6E2 whole entry, looked up): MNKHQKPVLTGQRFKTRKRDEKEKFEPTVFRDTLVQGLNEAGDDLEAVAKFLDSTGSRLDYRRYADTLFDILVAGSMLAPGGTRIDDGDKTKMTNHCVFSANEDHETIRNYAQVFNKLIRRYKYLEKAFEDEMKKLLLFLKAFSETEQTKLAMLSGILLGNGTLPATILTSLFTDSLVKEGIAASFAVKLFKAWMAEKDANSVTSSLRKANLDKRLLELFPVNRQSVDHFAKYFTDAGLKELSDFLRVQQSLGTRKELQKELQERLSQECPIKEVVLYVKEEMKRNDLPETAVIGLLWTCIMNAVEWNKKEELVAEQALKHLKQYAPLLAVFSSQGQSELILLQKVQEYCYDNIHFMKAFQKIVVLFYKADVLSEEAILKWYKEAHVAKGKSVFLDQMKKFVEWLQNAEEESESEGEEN
Chain of UniProt Q9Y2Y0 (Q9Y2Y0 whole entry, looked up): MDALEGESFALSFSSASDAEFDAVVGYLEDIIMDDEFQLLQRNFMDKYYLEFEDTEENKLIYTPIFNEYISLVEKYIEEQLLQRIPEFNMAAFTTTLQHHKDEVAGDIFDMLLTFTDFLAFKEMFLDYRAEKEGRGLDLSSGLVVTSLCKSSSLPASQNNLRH
Chain of UniProt Q9P287 (Q9P287 whole entry, looked up): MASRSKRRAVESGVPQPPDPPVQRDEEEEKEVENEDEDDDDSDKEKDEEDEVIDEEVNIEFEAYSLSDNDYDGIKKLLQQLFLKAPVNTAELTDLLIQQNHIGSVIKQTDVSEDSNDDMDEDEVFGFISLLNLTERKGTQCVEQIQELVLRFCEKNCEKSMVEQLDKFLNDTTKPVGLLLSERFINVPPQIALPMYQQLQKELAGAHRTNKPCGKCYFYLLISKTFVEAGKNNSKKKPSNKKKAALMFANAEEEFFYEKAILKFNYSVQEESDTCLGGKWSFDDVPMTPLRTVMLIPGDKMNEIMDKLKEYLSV
Chain of UniProt P53680 (P53680 whole entry, looked up): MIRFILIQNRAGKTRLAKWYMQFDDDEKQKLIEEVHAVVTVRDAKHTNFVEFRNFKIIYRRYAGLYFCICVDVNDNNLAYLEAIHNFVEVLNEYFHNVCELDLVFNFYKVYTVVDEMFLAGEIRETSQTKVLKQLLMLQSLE
Chain of UniProt P56385 (P56385 whole entry, looked up): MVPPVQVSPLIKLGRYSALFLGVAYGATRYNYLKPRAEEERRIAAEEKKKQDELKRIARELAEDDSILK
In the case of BZW2 (UniProt Q9Y6E2), the log2 fold change is reported as -0.055.
In the case of ALDH6A1 (UniProt Q02252), the log2 fold change is reported as 0.034.
Target ATAD3B (UniProt Q5T9A4) has a log2 fold change of -0.029.
In the case of ASNS (UniProt P08243), the log2 fold change is reported as -0.018.
ALG11 (UniProt Q2TAA5) showed a log2 fold change of 0.032.
AGPAT5 (UniProt Q9NUQ2) was tested, and the log2 fold change was 0.016.
With ALDH9A1 isoform 3 (UniProt P49189) the log2 fold change was -0.025.
ARL2BP (UniProt Q9Y2Y0) gave a log2 fold change of -0.108.
ASH2L (UniProt Q9UBL3) showed a log2 fold change of -0.075.
ACO2 (UniProt Q99798) was tested, and the log2 fold change was -0.04.
Target APOB (UniProt P04114) has a log2 fold change of -0.387.
For AMFR (UniProt Q9UKV5), the log2 fold change was -0.128.
For AKT2 (UniProt P31751), the log2 fold change was -0.266 (active).
With BCAP29 isoform 2 (UniProt Q9UHQ4) the log2 fold change was 0.049.
Target ADD3 (UniProt Q9UEY8) has a log2 fold change of -0.014.
For ATP6V0A1 isoform 3 (UniProt Q93050), the log2 fold change was -0.207.
BCCIP isoform 2 (UniProt Q9P287) was tested, and the log2 fold change was -0.001.
With BRD4 (UniProt O60885) the log2 fold change was -0.096.
In the case of ATL2 (UniProt Q8NHH9), the log2 fold change is reported as -0.03.
Work on BRIX1 (UniProt Q8TDN6) yielded a log2 fold change of -0.025.
In the case of ACBD6 (UniProt Q9BR61), the log2 fold change is reported as -0.077.
ABCB6 (UniProt Q9NP58) gave a log2 fold change of -0.111.
Target ATG4B isoform 2 (UniProt Q9Y4P1) has a log2 fold change of -0.104.
ALDH18A1 (UniProt P54886) showed a log2 fold change of -0.03.
AGPAT3 isoform 3 (UniProt Q9NRZ7) gave a log2 fold change of -0.044.
In the case of ANKZF1 (UniProt Q9H8Y5), the log2 fold change is reported as 0.026.
For AK6 (UniProt Q9Y3D8), the log2 fold change was -0.072.
AP2S1 (UniProt P53680) showed a log2 fold change of 0.102.
In the case of ACADVL isoform 3 (UniProt P49748), the log2 fold change is reported as -0.036.
In the case of ATP5ME (UniProt P56385), the log2 fold change is reported as -0.007.
B4GALT1 (UniProt P15291) was tested, and the log2 fold change was 0.114.
Work on ALKBH5 (UniProt Q6P6C2) yielded a log2 fold change of -0.021.
For ATP12A isoform 2 (UniProt P54707), the log2 fold change was 0.049.
With ABHD16A (UniProt O95870) the log2 fold change was 0.026.
BAP1 (UniProt Q92560) showed a log2 fold change of 0.085.
Target ARMC8 (UniProt Q8IUR7) has a log2 fold change of 0.017.
